Assay results reported in PubChem BioAssay (NCI).
This is part of a sample that, as a whole, favours compounds with a hit. Of some 83,000 tested, about 20% had one in any assay.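 In brief: 96-well plates, 48 h treatment, single concentration, percent growth endpoint.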 Values without a mark were called inactive. Active and inactive are the calls of the source. How the source made its calls: active means growth percent below 10; inactive means the rest.

Assays:
Test in all cases: NCI-60 one-dose screen, 48 h (100 = growth as untreated, 0 = no growth, -100 = all killed)
Conditions in all cases: 10 µM unless noted
SR leukemia = tested on: SR leukemia
RPMI-8226 leukemia = tested on: RPMI-8226 leukemia
OVCAR-8 ovarian = tested on: OVCAR-8 ovarian
OVCAR-5 ovarian = tested on: OVCAR-5 ovarian
OVCAR-4 ovarian = tested on: OVCAR-4 ovarian
SK-OV-3 ovarian = tested on: SK-OV-3 ovarian
IGROV1 ovarian = tested on: IGROV1 ovarian
OVCAR-3 ovarian = tested on: OVCAR-3 ovarian
HS 578T breast = tested on: HS 578T breast
NCI/ADR-RES ovarian = tested on: NCI/ADR-RES ovarian
T-47D breast = tested on: T-47D breast
BT-549 breast = tested on: BT-549 breast
MDA-MB-435 melanoma = tested on: MDA-MB-435 melanoma
SW-620 colon = tested on: SW-620 colon
MCF7 breast = tested on: MCF7 breast
HCT-116 colon = tested on: HCT-116 colon
HCC-2998 colon = tested on: HCC-2998 colon
KM12 colon = tested on: KM12 colon

Compound	growth (SR leukemia)	growth (RPMI-8226 leukemia) [%]	growth (OVCAR-8 ovarian) [%]	growth (OVCAR-5 ovarian) [%]	growth (OVCAR-4 ovarian) [%]	growth (SK-OV-3 ovarian) [%]	growth (IGROV1 ovarian) [%]	growth (OVCAR-3 ovarian) [%]	growth (HS 578T breast) [%]	growth (NCI/ADR-RES ovarian) [%]	growth (T-47D breast) [%]	growth (BT-549 breast) [%]	growth (MDA-MB-435 melanoma)	growth (SW-620 colon) [%]	growth (MCF7 breast)	growth (HCT-116 colon) [%]	growth (HCC-2998 colon)	growth (KM12 colon) [%]
CCOC(=O)c1ccc(C(C)(C)C)cc1	95.7%	104	103	106	109	104	108	107	114	108	105	109	108%	107	104%	102	100%	105
CCCc1cccc(CCC)c1NC(=O)Nc1cc(Cl)cc(Cl)c1	108%	96.7	101	104	95.3	101	108	103	98.2	110	82.3	86.6	104%	123	99.1%	91.2	116%	101
COC(c1ccc2c(c1)OCO2)C(C)Br (configuration not stated)	88.6%	93.5	101	101	100	83.1	91.4	110	91.2	106	71.8	104	90%	94.9	110%	88.5	105%	93.5
ClCC(Cl)[C@@H]1CC2C=CC1C2 (some centres not stated)	112%	104	96.2	110	104	111	114	119	108	105	98.8	103	96.9%	105	98.1%	98.4	118%	115
C=CCC(O)C=C (configuration not stated)	84.4%	105	101	108	106	94	103	108	101	103	95.6	104	111%	104	98.2%	105	113%	102
CCCCCCCCCCCCCCCCCC(=O)NCCNC(=O)CCCCCCCCCCCCCCCCC	0.967% (active)	86.4	98.2	94.8	95	84.5	66.3	96.9	107	93.9	78.6	105	94.2%	102	71.6%	70.2	82.1%	96.4
Nc1ccc(F)c(Cl)c1F	101%	93.7	108	98.8	112	113	116	111	96.4	105	102	88.8	109%	104	102%	94.9	100%	108
CN(CCCN(C)CCC1CCCCC1)CCC1CCCCC1	-36.3% (active)	43.6	67.6	56.4	59.1	58.9	66.6	73.9	51.2	62	17.9	39.2	-26.1% (active)	75.2	-47.4% (active)	47.2	-30.1% (active)	46.7
Nc1nc(Cl)cc(Cl)n1	93.6%	114	112	103	112	91.1	100	111	113	95.8	82	102	111%	109	90.3%	90.1	114%	106
COc1cc(CC#N)c([N+](=O)[O-])cc1OC	91.2%	109	98.2	111	128	111	95.6	109	117	105	105	105	111%	119	102%	93.5	108%	104
CCOC(=O)/C(O)=C(\C=N\C(=S)Nc1ccc(Cl)c(Cl)c1)C(=O)OCC	85.7%	80.1	92.5	91.8	60.2	81.6	101	100	95.6	90.8	58.3	100	87.1%	104	81%	101	87.9%	100
C=CC(C)C(C)(C)O (configuration not stated)	97.6%	109	108	98.7	113	106	102	102	96.3	98.3	89.2	97.3	102%	101	101%	93.9	106%	101
NCCCN1CCCC1=O	88.2%	107	97.5	110	111	116	104	112	109	101	115	110	124%	108	104%	107	100%	104
C=CCc1cc(OC)c(O)c(OC)c1	87.1%	97.6	103	96.8	102	103	113	106	107	99.8	83.7	106	108%	114	96.9%	92.6	102%	104
CCCCN(C=S)CCCC	91.9%	101	95	102	112	88.6	107	108	97.1	107	81	97.4	105%	96.4	87.6%	98.9	102%	102
Cc1cc(=O)n(Nc2ccccc2)c(O)c1C#N	88.9%	99.8	106	105	108	99.6	101	98.6	100	102	92	107	108%	98.6	98.4%	101	112%	92.9
CC1=CC(=Nc2ccc(N(C)C)cc2)C=C(C)C1=O	88.1%	39.7	88.9	108	45.2	97.1	96.1	60	90.8	83.2	48.5	74.1	75.7%	93.8	77%	83.5	96.1%	87.5
C=COC(=O)C(C)(C)C	91.2%	99.2	107	106	108	107	96.7	107	101	101	93.8	89	101%	98.4	96%	109	94.1%	107
CC(=O)C1C(=O)C(=O)N(c2cccc([N+](=O)[O-])c2)C1=O (configuration not stated)	95.6%	107	106	113	103	102	109	117	93.8	113	101	109	104%	111	94.3%	109	85.9%	112
